These results are taken from PubChem BioAssay (NCATS).

“And” between values parts separate entries of the source, which are not always exact repeats. Identical values can stand only once. Inconclusive results are not listed. The source made the active and inactive calls. The call rests on the fitted dose curve; in most records, active means well fitted curve in the direction sought with a large enough effect; inconclusive means small, poorly fitted or top-dose-only effect, or another doubt; inactive means no such curve, though single readings can be large; an effect the other way counts as inactive or inconclusive.

A short description of experiment [1]: qHTS of pediatric cancer cell lines to identify multiple opportunities for drug repurposing: Primary screen for NB-EBc1 cells (AID 1347095). The gist of the method:
(§1)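 Primary screen of approved and investigational compounds on cells in growth media at 37 degrees C, 5% CO2. MIPE set at 11-point and NPC set at 8-point dilutions; viability scored by ATP-based luminescence at 48 hours.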

A short description of experiment [2]: qHTS of pediatric cancer cell lines to identify multiple opportunities for drug repurposing: Primary screen for U-2 OS cells (AID 1347096). Further: nearly all actives have a fitted effect of over 50% in size. The gist of the method:
(§2)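 Cells (500-1,000/well) in growth media were settled 5 h at 37 degrees C, then given compounds for 48 h. Viability was read as CellTiter-Glo luminescence. Primary runs used MIPE at 11 points (0.78 nM-46 µM) and NPC at 8 points (0.59 nM-46 µM); follow-ups used 11 points.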

The nature of experiment [3]: qHTS of pediatric cancer cell lines to identify multiple opportunities for drug repurposing: Primary screen for Saos-2 cells (AID 1347097). Further: nearly all actives have a fitted effect of over 40% in size. An outline of the steps:
as §1

Experiment [4] can be described thus: qHTS of pediatric cancer cell lines to identify multiple opportunities for drug repurposing: Primary screen for SK-N-SH cells (AID 1347098). Further: nearly all actives have a fitted effect of over 65% in size. An outline of the steps: (§3)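 Cells (500-1,000/well) rested 5 h, then received compounds for 48 h; metabolically active cells were measured by CellTiter-Glo luminescence. Final concentrations spanned up to 46 µM (MIPE, 11-point) or 0.59 nM-46 µM (NPC, 8-point) in primary screens, 11-point in follow-ups.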
In general terms: Quantitative high-throughput screening tests each substance at several concentrations.

The nature of experiment [5]: qHTS of pediatric cancer cell lines to identify multiple opportunities for drug repurposing: Primary screen for NB1643 cells (AID 1347099). Further: nearly all actives have a fitted effect of over 50% in size. The gist of the method: as §1
Experiment [6] in a line: qHTS of pediatric cancer cell lines to identify multiple opportunities for drug repurposing: Primary screen for LAN-5 cells (AID 1347100). The gist of the method:
as §2

Experiment [7] is described as follows: qHTS of pediatric cancer cell lines to identify multiple opportunities for drug repurposing: Primary screen for BT-12 cells (AID 1347101). Further: nearly all actives have a fitted effect of over 25% in size. The gist of the method: as §3
Experiment [8] is described as follows: qHTS of pediatric cancer cell lines to identify multiple opportunities for drug repurposing: Primary screen for Rh18 cells (AID 1347102). Further: nearly all actives have a fitted effect of over 65% in size. The gist of the method: as §2
Experiment [9] can be described thus: qHTS of pediatric cancer cell lines to identify multiple opportunities for drug repurposing: Primary screen for OHS-50 cells (AID 1347103). Further: nearly all actives have a fitted effect of over 40% in size. An outline of the steps:
as §3

Experiment [10] is described as follows: qHTS of pediatric cancer cell lines to identify multiple opportunities for drug repurposing: Primary screen for MG 63 (6-TG R) cells (AID 1347105). Further: nearly all actives have a fitted effect of over 50% in size. An outline of the steps: as §1
Experiment [11] in a line: qHTS of pediatric cancer cell lines to identify multiple opportunities for drug repurposing: Primary screen for control Hh wild type fibroblast cells (AID 1347106). Further: nearly all actives have a fitted effect of over 55% in size. The gist of the method: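 Viability after 48 h compound treatment at 37C, 500-1,000 cells/well, read as ATP luminescence with CellTiter-Glo. Primary screens used 11-point (MIPE, 0.78 nM-46 µM) or 8-point (NPC, 0.59 nM-46 µM) final concentrations; follow-up screens used 11-point dilutions.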

A short description of experiment [12]: qHTS of pediatric cancer cell lines to identify multiple opportunities for drug repurposing: Confirmatory screen for NB1643 cells (AID 1347109). Further: nearly all actives have a fitted effect of over 45% in size. An outline of the steps: as §2
Experiment [13] is described as follows: qHTS of pediatric cancer cell lines to identify multiple opportunities for drug repurposing: Confirmatory screen for A673 cells (AID 1347110).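 Further: cells exposed to compound for 48 h before the viability read; nearly all actives have a fitted effect of over 65% in size.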 An outline of the steps: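 Forty-eight-hour viability assay. Follow-up compounds ran at 11-point dilutions; positive control bortezomib at 2.3 uM final, neutral control DMSO.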
Experiment [14] in a line: qHTS of pediatric cancer cell lines to identify multiple opportunities for drug repurposing: Confirmatory screen for SK-N-MC cells (AID 1347111).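 Further: cells exposed to compound for 48 h before the readout; nearly all actives have a fitted effect of over 70% in size.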 The gist of the method: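 Metabolically active cells were quantified by ATP-dependent luminescence (CellTiter-Glo, 15 min at room temperature) following 48 h treatment. Cells had been plated at 500-1,000 per well and settled for 5 h beforehand.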

Experiment [15] in a line: qHTS of pediatric cancer cell lines to identify multiple opportunities for drug repurposing: Confirmatory screen for LAN-5 cells (AID 1347113). Further: nearly all actives have a fitted effect of over 65% in size. An outline of the steps:
as §2

Experiment [16] in a line: qHTS of pediatric cancer cell lines to identify multiple opportunities for drug repurposing: Primary screen for RD cells (AID 1347104). Further: nearly all actives have a fitted effect of over 55% in size. An outline of the steps:
as §1

Experiment [17] in a line: qHTS of pediatric cancer cell lines to identify multiple opportunities for drug repurposing: Primary screen for Rh30 cells (AID 1347107). Further: nearly all actives have a fitted effect of over 75% in size. The gist of the method: as §2
Experiment [18] in a line: qHTS of pediatric cancer cell lines to identify multiple opportunities for drug repurposing: Primary screen for Rh41 cells (AID 1347108). Further: nearly all actives have a fitted effect of over 70% in size. The gist of the method: as §1
Experiment [19] can be described thus: qHTS of pediatric cancer cell lines to identify multiple opportunities for drug repurposing: Confirmatory screen for DAOY cells (AID 1347114). Further: nearly all actives have a fitted effect of over 65% in size. An outline of the steps: (§4)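 Viability measured as metabolically active cells via CellTiter-Glo luminescence following 48 hours of compound exposure, 11-point dilutions in confirmatory testing. 500-1,000 cells/well plated 5 hours before dosing; controls were DMSO and 2.3 µM bortezomib.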

Experiment [20] is described as follows: qHTS of pediatric cancer cell lines to identify multiple opportunities for drug repurposing: Confirmatory screen for SJ-GBM2 cells (AID 1347116). Further: nearly all actives have a fitted effect of over 60% in size. An outline of the steps: as §4
Potency means the concentration at half of the fitted maximal effect.

As to `CCc1c2c(nc3ccc(OC(=O)N4CCC(N5CCCCC5)CC4)cc13)-c1cc3c(c(=O)n1C2)COC(=O)[C@]3(O)CC`, the Potency is 1.19 µM (active) and 332 nM (active) in experiment [1]; 1.5 µM (active) and 1.32 µM (active) in [3]; 7700 nM (active) in experiment [4]; 841 nM (active) and 1.66 µM (active) in [5]; 1.33 µM (active) and 372 nM (active) in experiment [6]; 2.43 µM (active) in [7]. Further, the Potency in experiment [8] was 18.7 µM (active); in experiment [9], 769 nM (active); in [10], 21.1 µM (active) and 1.48 µM (active); in experiment [12], 2610 nM (active); in experiment [13], 1170 nM (active); in experiment [14] it was 737 nM (active). In addition, in experiment [15], the Potency was 2930 nM (active). Also, the Potency entry in experiment [2] and in [11] was “inactive” in each case.
With `Cc1ccnc2c1NC(=O)c1cccnc1N2C1CC1`, the Potency result in experiment [1], in [2], in [3], in [5], in experiment [6] and in experiment [7] was “inactive” throughout. In addition, the Potency result in [8], in experiment [9], in [16], in experiment [10], in [11] and in [17] was “inactive” throughout. In addition, the Potency entry in experiment [18] is “inactive”.
Take `CC(C)(C#N)c1cc(Cn2cncn2)cc(C(C)(C)C#N)c1`: the Potency result in [1], in experiment [2], in experiment [3], in experiment [4], in experiment [5] and in experiment [6] was “inactive” throughout. The Potency result in [7], in experiment [8], in [9], in [10], in experiment [11] and in [17] was “inactive” throughout. Moreover, the Potency result in experiment [18], in experiment [12], in [13], in experiment [14], in experiment [15] and in experiment [19] was “inactive” throughout.
As to `CCCCS(=N)(=O)CCC(N)C(=O)O` (stereo not given), the Potency entry in experiment [1], in experiment [2], in experiment [3], in [5], in [6] and in experiment [7] was “inactive” each time. Moreover, the Potency result in experiment [8], in experiment [9], in experiment [16], in [10], in [11] and in experiment [18] was “inactive” each time.
Take `C[C@@H]1C[C@H]2[C@@H]3CCC4=CC(=O)C=C[C@]4(C)[C@@]3(Cl)[C@@H](O)C[C@]2(C)[C@@]1(OC(=O)c1ccco1)C(=O)CCl`: the Potency in [1] is 11.8 µM (active); in experiment [2] it was 14.8 µM (active); in [3] it was 14.8 µM (active); in experiment [4] it was 19200 nM (active); in experiment [5], 2.64 µM (active); in experiment [6], 10.5 µM (active). Further, the Potency in experiment [7] was 27.6 µM (active) and 9.68 µM (active); in experiment [9], 15.5 µM (active) and 15.3 µM (active); in [16], 8.33 µM (active); in [10] it was 23.5 µM (active); in experiment [12] it was 369 nM (active); in [13], 2610 nM (active). The Potency is 827 nM (active) in experiment [14], 233 nM (active) in experiment [15] and 10400 nM (active) in [19]. The Potency result in experiment [11] and in [17] was “inactive” in each case.
As for `CC(=O)[C@H]1CC[C@H]2[C@@H]3CC=C4C[C@@H](O)CC[C@]4(C)[C@H]3CC[C@]12C`, the Potency entry in experiment [1], in experiment [2], in experiment [3], in experiment [5], in experiment [6] and in experiment [7] was “inactive” in each case. The Potency result in experiment [8], in [16], in [10], in [11], in [17] and in [18] was “inactive” throughout.
Regarding `CC(C)C[C@H](NC(=O)[C@H](CCc1ccccc1)NC(=O)CN1CCOCC1)C(=O)N[C@@H](Cc1ccccc1)C(=O)N[C@@H](CC(C)C)C(=O)[C@@]1(C)CO1`, the Potency was 53.1 nM (active) and 29.6 nM (active) in experiment [1]; 1.06 µM (active) and 1.48 µM (active) in [2]; 42.2 nM (active) and 93.5 nM (active) in experiment [3]; 42.2 nM (active) and 52.6 nM (active) in experiment [5]; 668 nM (active) and 132 nM (active) in [6]; 87.1 nM (active) and 137 nM (active) in experiment [7]. Also, the Potency in experiment [8] was 106 nM (active) and 264 nM (active); in [9], 61.7 nM (active) and 109 nM (active); in experiment [16], 23.7 nM (active) and 41.8 nM (active); in experiment [10], 42.2 nM (active) and 59 nM (active); in [11], 335 nM (active) and 264 nM (active); in experiment [17], 59.6 nM (active) and 296 nM (active). In addition, the Potency in experiment [18] was 23.7 nM (active) and 46.9 nM (active); in [13] it was 52.2 nM (active); in experiment [14], 8.3 nM (active); in [15], 32.9 nM (active); in experiment [20] it was 73.7 nM (active).
Take `CCN(C)C(=O)Oc1cccc([C@H](C)N(C)C)c1`: the Potency entry in experiment [1], in experiment [2], in [3], in [4], in [5] and in experiment [6] was “inactive” each time. The Potency entry in [7], in experiment [8], in [9], in [16], in [10] and in experiment [11] was “inactive” in each case. The Potency entry in experiment [18] was “inactive”.
For `COc1nc(N)nc2c1ncn2[C@@H]1O[C@H](CO)[C@@H](O)[C@@H]1O`, the Potency entry in experiment [1], in [2], in experiment [3], in experiment [4], in experiment [5] and in [6] was “inactive” in each case. Besides, the Potency result in experiment [7], in experiment [8], in [9], in experiment [16], in experiment [10] and in experiment [11] was “inactive” throughout. In addition, the Potency result in [12], in experiment [15], in experiment [19] and in [20] was “inactive” throughout. In addition, the Potency is 1850 nM (active) in [13] and 2930 nM (active) in experiment [14].
Take `CC(C)OC(=O)C(C(=O)OC(C)C)=C1SC=CS1`: the Potency result in experiment [1], in experiment [3], in experiment [4], in experiment [5], in experiment [6] and in experiment [7] was “inactive” each time. Further, the Potency result in [8], in experiment [16], in experiment [10], in experiment [11], in [17] and in experiment [18] was “inactive” in each case.
Consider `CN(CCOc1ccc(CC2SC(=O)NC2=O)cc1)c1ccccn1` (stereo not given), for which the Potency entry in [1], in experiment [3], in experiment [4], in experiment [5], in experiment [6] and in experiment [7] was “inactive” each time. The Potency result in experiment [8], in experiment [9], in experiment [16], in experiment [10], in experiment [11] and in experiment [17] was “inactive” each time. In addition, the Potency result in experiment [18] is “inactive”.
